Screening data deposited in PubChem BioAssay by National Center for Advancing Translational Sciences (NCATS).
Rows were chosen to be rich in hits. Some 3.7% of all compounds tested hit in one or more screens of this group.
TCR activator = Activators of T cell receptors: qHTS campaign; 330,000 tested, under 10 active; primary human leukocytes, anti-CD3, IL-2 HTRF, 48 h; Potency, µM (titrated, usually from 9.22 µM), most hits filed as activators
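Primary human leukocytes incubated 48 hr with anti-CD3 beads plus compound, without co-stimulation. Secreted IL-2 measured by HTRF (europium cryptate/d2 anti-IL-2 pair, 320 nm excitation, 665 nm emission).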
ClpP mod = qHTS Assay for Activators of ClpP; 340,000 tested, 1.9% active; Potency, µM (titrated, usually from 57.5 µM); ATP-dependent Clp protease proteolytic subunit (Bacillus subtilis (strain 168)), P80244; purified B. subtilis ClpP, FRET peptide cleavage, 20 min; AID 651965, 2013; active means well fitted falling curve with a large enough effect; inconclusive means small, poorly fitted or top-dose-only effect; inactive means no such curve, though single readings can be large or run the other way; further: the source files actives as falling curves though it sought activators and does not explain the sign; nearly all actives have a fitted effect of over 65% in size
Target sequence (P80244 whole entry, looked up): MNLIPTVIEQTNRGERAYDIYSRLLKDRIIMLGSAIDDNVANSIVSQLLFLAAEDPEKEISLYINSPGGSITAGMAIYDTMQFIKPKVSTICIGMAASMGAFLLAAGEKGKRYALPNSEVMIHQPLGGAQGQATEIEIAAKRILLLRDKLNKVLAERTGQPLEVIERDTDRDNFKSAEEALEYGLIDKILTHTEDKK
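ClpP 10 microg/mL final, pH 8 Tris/KCl buffer with BSA, glycerol, Tween-20; compound pinned in; FRET-FV substrate; RT 20 min; Ex320/Em430; ΔFRET vs ADEP 5.8 microM, DMSO, no enzyme.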
Nrf2 inh = Nrf2 qHTS screen for inhibitors | A549 ARE-Fluc reporter, luciferase luminescence, 18-24 h | Potency, µM (top dose mostly 46 µM), usual class: inhibitors | 360,000 tested, 2.1% active | AID 504444, 2011; further: nearly all actives have a fitted effect of over 60% in size
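Quantitative HTS in A549 cells stably bearing an antioxidant response element-firefly luciferase construct. Inhibition of Nrf2-driven transcription was scored by luminescence after 18-24 h of compound exposure at 37 °C.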
miR-21 act = qHTS Assay for Modulators of miRNAs and/orActivators of miR-21; Potency, µM (top dose mostly 38.3 µM), hits mostly activators; 340,000 tested, under 10 active; HeLa miR-21 FLuc reporter, luciferase, 48 h; AID 2288, 2010;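 further: miR-21 action dims this reporter so a rising signal means less miR-21 action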
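HeLa miR-21-FLuc reporter line, endogenous miR-21; 2000 cells/well in DMEM/10% FBS; compound titration up to ~40uM final, 48 h, 37 degree Celsius; luciferase detection reagent, 15 min lysis, CCD luminescence.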
Nrf2 activator = qHTS of Nrf2 Activators. Potency, µM (highest dose often 46.1 µM), most hits filed as activators. AREc32 ARE-luciferase reporter (MCF7-derived line), luminescence, 24 h. 410,000 tested, 0.31% active; further: nearly all actives have a fitted effect of over 65% in size
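AREc32_Fluc, 1000 cells/well, OPTI-MEM + 5% FBS, o/n 37 deg C 5% CO2; 23 nL cpd by pin tool, 24 hr; Steady-Glo 30 min RT, luminescence.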
A549 tox = Nrf2 qHTS screen for inhibitors: counterscreen for cytotoxicity. A549 ARE-Fluc cells, CellTiter-Fluor viability, 18-24 h. Potency, µM (highest dose often 46 µM), hits mostly inhibitors. 390,000 tested, 0.16% active. AID 504648, 2011
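Cytotoxicity counterscreen: CellTiter-Fluor fluorescence was measured in A549 ARE_Fluc cells after 18-24 h of compound exposure in a concentration series. The subsequent BugLite luminescent read reports ARE-luciferase activity.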
Numbers stand for hits; - = inactive; ? = inconclusive; . = no result shown; [ ] = dose if it differs, or a comment. Unless noted, the call rests on the fitted dose curve; in most records, active means well fitted curve in the direction sought with a large enough effect; inconclusive means small, poorly fitted or top-dose-only effect, or another doubt; inactive means no such curve, though single readings can be large; an effect the other way counts as inactive or inconclusive.

SMILES | TCR activator | ClpP mod | Nrf2 inh | miR-21 act | Nrf2 activator | A549 tox
Cc1ccccc1OCc1nnc(SCC(=O)Nc2ccc3nc(SCC(=O)NC(C)(C)C)sc3c2)n1C | - | - | ? | - | - | -
CCC(=O)Nc1cccc2c1C(=O)N(C)C2=O | - | 25.1µM | - | - | - | -
CC(=O)Nc1cccc(S(=O)(=O)N2CCN(S(=O)(=O)c3ccc4c(c3)OCCO4)CC2)c1 | . | . | ? | . | . | -
Cc1nnc(NC(=O)c2ccc(S(=O)(=O)N(C)Cc3ccccc3)cc2)o1 | - | - | 18µM | - | - | -
Cc1ccc(S(=O)(=O)N2CCN(CCOc3cccc(C)c3)CC2)cc1 | - | - | 21µM | . | - | -
O=C1CCCC2=C1C1(CCCC1)N=C(Nc1nc3ccccc3n1Cc1ccccc1)N2 | . | . | 16µM | . | . | -
O=C(NC1CCSc2ccccc21)c1cc([N+](=O)[O-])ccc1N1CCOCC1 (stereo unspecified) | - | - | - | . | - | -
NC(=O)c1ccccc1NC(=S)NC(=O)c1ccc(Br)o1 | - | - | ? | - | 14.1µM | -
CC1(C)O[C@@H]2C[C@H]3[C@@H]4C[C@H](F)C5=CC(=O)C=C[C@]5(C)[C@H]4[C@@H](O)C[C@]3(C)[C@]2(C(=O)CO)O1 | - | - | ? | . | - | -
CCc1ccccc1NC(=O)Cn1nc(-c2cc(C)ccc2C)c2c(c1=O)CCCC2 | . | - | ? | - | - | -
CN(C)CCNc1oc(-c2cccc(Cl)c2)nc1C#N | - | 15.8µM | - | - | - | -
COCC(C)n1c(C)cc(C(=O)COc2ccc(N(C)S(=O)(=O)c3ccc(NC(C)=O)cc3)cc2)c1C (stereo unspecified) | - | - | - | . | - | -
CC(Sc1n[nH]c(N)n1)C(=O)Nc1cccc2ccccc12 (stereo unspecified) | - | - | - | . | - | -
COc1ccc(OCC(=O)NC2CC(=O)N(c3ccc4c(c3)OCCO4)C2)cc1 (stereo unspecified) | . | - | . | - | - | -
COc1ccc(-c2nnc(COc3ccc4ccccc4c3)o2)cc1OC | - | ? | 23.1µM | - | - | .
COc1cc2[nH]c(=O)n(CCC(=O)NCc3cccnc3)c(=O)c2cc1OC | - | 28µM | - | - | - | -
COCCn1c(=O)[nH]c2cc(C(=O)N3CCN(Cc4ccc5c(c4)OCO5)CC3)ccc2c1=O | - | - | 11.6µM | . | - | -
CCCC(O)(c1ccc(Cl)cc1)C(CN1CCOCC1)c1ccc(Cl)cc1 (stereo unspecified) | - | . | 18µM | - | - | -
COc1ccc(Oc2c(C)oc3c(CN4CCOCC4)c(O)ccc3c2=O)cc1 | - | 32µM | - | - | - | -
OC[C@@H]1CN(Cc2ccccc2)C[C@H](n2cnc3c(N4CCOCC4)ncnc32)O1 | . | - | . | . | -[9.22 µM] | .
CC(=O)c1ccc(NS(=O)(=O)c2ccc(C(C)(C)C)cc2)cc1 | - | - | 8.2µM | - | - | -
COc1cc(-c2nnc(COc3ccc4cc(Br)ccc4c3)o2)cc(OC)c1OC | - | - | - | - | - | -
Cc1cn(S(=O)(=O)c2ccc(F)c(Cl)c2)cn1 | . | - | - | - | - | -
Cc1ccc(NC(=O)C2COc3ccccc3O2)cc1S(=O)(=O)N1CCCCC1 (stereo unspecified) | - | - | ? | . | - | -
O=C1NC[C@@H](CCCCN2CCN(Cc3ccccc3)C(=O)C2=O)N(Cc2ccccc2)C1=O | . | - | . | . | - | .
SMILES | TCR activator | ClpP mod | Nrf2 inh | miR-21 act | Nrf2 activator | A549 tox
COc1ccccc1CNC(=O)COC(=O)c1ccc(C)c(S(=O)(=O)N2CCCCC2)c1 | - | - | - | - | - | -
Cc1cc(C)c(C#N)c(N2CCCC2)n1 | - | 3.5µM | - | - | - | -
Cc1oc2ccc(O)cc2c1C(=O)c1ccc([N+](=O)[O-])cc1 | - | - | ? | - | - | -
O=C(Nc1ccccn1)c1ccc(Cl)c([N+](=O)[O-])c1 | . | . | ? | - | 10µM | -
CCCCC(=O)Nc1ccc2c(c1)nc(CCN1CCN(c3ccccn3)CC1)n2C | - | - | ? | - | - | -
COc1ccc(N(C(=O)c2ccccc2C)S(=O)(=O)c2ccc3c(c2)n(C)c(=O)n3C)cc1 | . | - | - | - | - | -
CCn1c(C(=O)Nc2c(C)cccc2C)cc2sc(Cl)cc21 | . | - | - | - | - | -
Cc1ccc(C)c(-c2csc(NC(=O)C3=COCCO3)n2)c1 | - | . | ? | . | - | -
CCOC(=O)c1c(-c2ccc(F)cc2)cn2ccccc12 | - | 10µM | . | - | - | -
O=c1c2ccccc2nc(SCc2nnc(-c3ccccc3Br)o2)n1-c1ccccc1 | - | - | 10µM | - | - | -
COc1ccc(OC)c(-c2csc(NC(=O)Cn3[nH]c(=O)c4ccccc4c3=O)n2)c1 | - | - | 10µM | - | - | -
CCCNC(=O)c1ccc(-n2c(-c3ccccc3)cc3c2CCCCC3)cc1 | . | - | - | - | 13µM | -
CCCN1CCN(CCCNC(=O)Cn2c(-c3cccs3)cc3ccccc32)CC1 | . | 35µM | - | - | - | -
COCCCN1C(=O)C(CC(=O)NC2CC2)CC(C(=O)N2CCOCC2)=C1C (stereo unspecified) | . | - | . | . | - | .
CCOCCCNC(=O)CSCc1nc(-c2ccc(SC)cc2)oc1C | - | - | - | - | - | -
CC(=O)Nc1ccc(C(=O)N/N=C/c2cc(Br)cc(Br)c2O)cc1 | - | . | 15µM | - | - | -
CCc1ccc(-c2nc(CSCC(=O)N3CCN(c4ccccn4)CC3)c(C)o2)cc1 | - | - | 16µM | ? | - | ?
Cc1ccc(NC(=O)N2CCC(c3nc4c(nnn4Cc4cccc(Cl)c4)c(=O)[nH]3)CC2)cc1 | . | - | . | - | - | -
CC(C)Cc1cc(-c2ccco2)c(C#N)c(N)n1 | - | 3.2µM | ? | - | ? | -
O=C(/C=C/c1ccco1)Nc1ccc(S(=O)(=O)N2CCOCC2)cc1 | - | . | - | - | 11µM | -
Cc1cc(C)c2nc(N3CCOCC3)c(C#N)cc2c1 | - | . | - | - | -[9.22 µM] | -
Oc1ccc(CNc2ccc(F)cc2)c2cccnc12 | - | - | 7.31µM | - | - | ?
CCOc1ccc(CCNC(=O)Cn2c(-c3cccs3)cc3cc(F)ccc32)cc1OCC | . | - | ? | - | - | -
O=c1[nH]c(Nc2ccccc2)cc2cc(Br)ccc12 | - | - | ? | . | - | -
COc1ccc(OC)c(-c2csc(NC(=O)C3=COCCO3)n2)c1 | - | 32µM | - | . | - | -
CS(=O)(=O)N1CCc2cc(-c3csc(NC(=O)Cc4cccs4)n3)ccc21 | - | - | 18µM | ? | - | -
CCn1nc([N+](=O)[O-])c(C(C#N)c2nc3cc(C(F)(F)F)ccc3s2)c(Cl)c1=O (stereo unspecified) | - | - | 8.2µM | - | - | ?
CCc1ccccc1N(CC)C(=O)c1cc2c(s1)-c1ccccc1OC2 | . | - | ? | - | - | -
